# Measurements taken from PubChem BioAssay.
# Assays:
# [1] = system: Human papillomavirus type 1a protein E7 (residues 44-93); test: small molecules binding HPV E7 44-93 – biochemical, small-molecule microarray, residues 44-93, 635 nm fluorescence, primary screen (AID 1108); details: fluorescence 635 nm, higher = more signal;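 note: E7 fragment applied at 1 µg/mL in TBST for 1 h at 4 C; score combines spot fluorescence with its signal to noise ratio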
# [2] = hepatitis C replication reporter changes, two-sided – Huh7 cells, luciferase reporter, HCV replication inhibitor project, primary screen (AID 1109); details: Huh7 HCV replicon luciferase reporter, 48 h; higher = more signal;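 note: huh7 hepatoma cells harbouring a luciferase neomycin HCV replicon reporter; luciferase luminescence as measure of HCV replicon replication; test concentration not given here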
# [3] = biological target: Left-right determination factor 2 (Homo sapiens) (UniProt O00292); test: small molecules binding LEFTY2 protein – biochemical, small-molecule microarray, 635 nm fluorescence scan, primary screen (AID 1110); details: higher = more signal
# Sequence of Left-right determination factor 2 (Homo sapiens) (O00292 whole entry, looked up): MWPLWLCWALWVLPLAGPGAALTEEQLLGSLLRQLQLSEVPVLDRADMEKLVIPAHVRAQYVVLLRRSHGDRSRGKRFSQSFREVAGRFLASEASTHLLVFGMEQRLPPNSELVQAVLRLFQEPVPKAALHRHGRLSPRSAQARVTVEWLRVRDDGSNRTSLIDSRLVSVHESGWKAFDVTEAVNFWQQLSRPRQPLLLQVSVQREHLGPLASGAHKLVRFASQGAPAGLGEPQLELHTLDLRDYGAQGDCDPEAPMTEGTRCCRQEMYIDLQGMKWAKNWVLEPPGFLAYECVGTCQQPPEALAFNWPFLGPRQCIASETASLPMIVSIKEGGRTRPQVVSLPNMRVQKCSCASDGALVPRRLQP
# [4] = biological target: Calmodulin-1 (Homo sapiens) (UniProt P0DP23); test: small molecules binding calmodulin-1 with EGTA – biochemical, small-molecule microarray, Cy5-labelled CALM1, profiling panel (AID 1111); details: Cy5-CALM1 binding fluorescence, higher = more signal;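 note: labelled calmodulin applied in Tris saline Tween buffer holding calcium plus EGTA and DTT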
# [5] = biological target: Calmodulin-1 (Homo sapiens) (UniProt P0DP23); test: small molecules binding Ca-loaded calmodulin-1 – biochemical, small-molecule microarray, Cy5-labelled CALM1, plus calcium, artefact control for SMM control-protein annotation, profiling panel (AID 1112); details: Cy5-CALM1 binding fluorescence, higher = more signal;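 note: score merges spot fluorescence with signal to noise from triplicate slides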
# [6] = probe aWnt5a binding to arrayed compounds – biochemical, biotinylated probe, 635/667 nm fluorescence, primary screen (AID 1113); details: small-molecule microarray, higher = more signal;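 note: score merges 667 nm fluorescence intensity with signal-to-noise per printed feature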
# [7] = probe aShh binding to arrayed compounds – biochemical, biotinylated probe, 635/667 nm fluorescence, primary screen (AID 1114); details: small-molecule microarray, higher = more signal;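 note: probe is biotin-labelled aShh protein from a stem cell growth factor screen; measures binding of labelled protein to compounds printed on the slide; score merges feature fluorescence at 667 nm with signal-to-noise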
# [8] = probe aNog binding to arrayed compounds – biochemical, biotinylated probe, 635/667 nm fluorescence, primary screen (AID 1115); details: small-molecule microarray, higher = more signal;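 note: probe is biotinylated aNog protein used at 0.15 µg/mL for 1 h at 4 C; z-score combines 667 nm fluorescence of each spot with its signal to noise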
# [9] = biological target: Torsin-1A-interacting protein 1 (Homo sapiens) (UniProt Q5JTV8); test: compound microarray binding of lysate hLAP1 – cell lysate, small-molecule microarray, COS7 lysate, 635/667 nm fluorescence, primary screen (AID 1116); details: 635 nm fluorescence, higher = more signal
# Sequence of Torsin-1A-interacting protein 1 (Homo sapiens) (Q5JTV8 whole entry, looked up): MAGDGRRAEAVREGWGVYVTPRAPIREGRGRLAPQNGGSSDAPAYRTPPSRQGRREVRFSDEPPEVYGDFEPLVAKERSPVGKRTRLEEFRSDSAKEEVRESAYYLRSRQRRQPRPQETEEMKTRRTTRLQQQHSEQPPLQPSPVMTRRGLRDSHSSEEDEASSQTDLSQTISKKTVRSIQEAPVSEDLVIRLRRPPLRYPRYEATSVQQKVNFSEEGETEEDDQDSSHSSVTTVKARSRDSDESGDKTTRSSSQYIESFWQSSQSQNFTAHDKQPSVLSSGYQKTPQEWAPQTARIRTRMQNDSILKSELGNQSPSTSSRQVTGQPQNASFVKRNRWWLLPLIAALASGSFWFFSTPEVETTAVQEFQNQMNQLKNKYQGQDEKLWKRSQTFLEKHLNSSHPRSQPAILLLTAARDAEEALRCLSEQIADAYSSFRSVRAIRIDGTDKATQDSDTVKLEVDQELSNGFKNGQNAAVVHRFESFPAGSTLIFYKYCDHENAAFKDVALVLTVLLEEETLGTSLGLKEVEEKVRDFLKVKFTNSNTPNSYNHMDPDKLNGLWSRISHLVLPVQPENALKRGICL
# [10] = biological target: Alpha-bungarotoxin (Bungarus multicinctus) (UniProt P60615); test: compounds binding labelled alpha-BTX control protein – biochemical, small-molecule microarray, Alexa647 label, 635/667 nm fluorescence, artefact control for SMM control protein annotation, profiling panel (AID 1117); details: alpha-BTX-A647 binding fluorescence, higher = more signal
# Sequence of Alpha-bungarotoxin (Bungarus multicinctus) (P60615 whole entry, looked up): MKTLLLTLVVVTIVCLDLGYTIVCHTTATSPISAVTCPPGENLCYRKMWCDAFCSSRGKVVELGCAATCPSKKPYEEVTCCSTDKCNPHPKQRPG
Structure (SMILES),composite z-score [1],z-score [2],composite z-score [3],composite z-score [4],composite z-score [5],composite z-score [6],composite z-score [7],composite z-score [8],composite z-score [9],composite z-score [10]
NC(=O)NCC#Cc1ccc2c(c1)[C@]1(C(=O)N2)[C@H](C(=O)Nc2nc3ccccc3s2)[C@H]2C(=O)O[C@H](c3ccccc3)[C@H](c3ccccc3)N2[C@@H]1c1ccc(OCCO)cc1,0.537,-0.942,-0.828,0.84,0.417,0.0108,-0.151,-0.464,0.281,0.9
CC(C)N1CC=CC23O[C@@H]4C=CCCOC(=O)C4[C@H]2C(=O)N(CCCCCO)[C@@H]3C1=O (stereo not given in full),-0.734,-0.26,-1.18,0.861,-1.34,-0.124,-0.0011,-0.123,1.92,2.25
CC(C)C[C@H]1NC(=O)[C@H](Cc2ccccc2)NC(=O)[C@@]23C(=O)N[C@@H](Cc4ccccc4)C2[C@H](C)[C@@]2(C)O[C@H]2C3/C=C/C/C=C\CNC1=O (stereo not given in full),-0.361,-2.09,0.431,-0.128,0.263,-0.096,-0.214,0.3,0.765,0.93
CCCC[C@@H]1C[C@H]1[C@@H](NC(=O)c1ccc(C(F)(F)F)cc1)c1ccc(C(=O)OC)cc1,0.733,-1.33,0.497,0.995,0.271,0.869,2.11,0.238,1.27,1.48
NCCCC[C@@H]1NC(=O)[C@H]2C[C@@H](C(=O)NCc3ccc(F)cc3)[C@@H](c3cccc(OCCO)c3)N2C1=O,1.43,-2.1,1.13,0.986,-0.75,0.0077,-0.0119,0.127,1.92,0.538
C=CCOC(=O)[C@@H]1[C@H]2C(=O)O[C@H](c3ccccc3)[C@H](c3ccccc3)N2[C@H](c2ccc(OCCOC(=O)[C@H]3C[C@H]4C(=O)NCC(=O)N4[C@H]3c3ccc(O)cc3)cc2)[C@@]12C(=O)Nc1ccc(I)cc12,0.222,-2.09,0.606,0.342,-0.103,-0.0758,-0.294,0.036,1.27,1.74
[N-]=[N+]=NCc1ccccc1C[C@]1(C(=O)NCc2ccccc2)N=C(c2ccc(OCCCO)cc2)O[C@H]1c1ccccc1CN=[N+]=[N-],1.42,-2.3,-0.578,1.36,0.533,0.0474,0.338,-0.0439,1.9,1.87
C=CCC(OC(C)=O)[C@@H]1[C@@H](N(Cc2ccc(-c3cccc(C(F)(F)F)c3)o2)C(=O)Cc2ccc(F)cc2)c2cc(OCCCO)ccc2N1C(=O)c1ccc2ccccc2c1 (stereo not given in full),-1.18,-0.735,-0.72,-0.681,-0.214,-0.0548,-0.221,-0.624,0.0175,-0.318
C#CCN(C/C=C/c1ccccc1)[C@H](CO[Si](C)(C)C(C)(C)C)c1ccccc1,-0.115,-2.36,0.301,-0.488,-1.03,-0.0403,-0.0553,-0.565,-0.221,-0.482
COCCOC(=O)N1C(=O)[C@@]2(c3cc(C#CCC(C(=O)OC)C(=O)OC)ccc31)[C@H](C(N)=O)[C@H]1C(=O)O[C@H](c3ccccc3)[C@H](c3ccccc3)N1[C@@H]2c1ccc(OCCO)cc1,1.43,-1.88,0.705,1.27,-0.27,-0.0161,0.184,0.177,0.775,1.44
CC(C)C(=C=CC[C@@H](O)c1ccccc1OCCO)C[C@@H](O)c1cc(Cl)cc(Cl)c1O,1.48,-3.27,0.744,0.341,-0.538,-0.0735,-0.153,0.432,-0.197,1.54
COCCOC(=O)N1C(=O)[C@@]2(c3cc(C#CCCO)ccc31)[C@H](C(=O)N1CCc3cc(OC)c(OC)cc3C1)[C@H]1C(=O)O[C@H](c3ccccc3)[C@H](c3ccccc3)N1[C@@H]2c1ccccc1OCCO,1.4,-1.75,0.473,1.43,0.013,0.186,-0.0146,0.596,0.325,0.477
COCCOC(=O)N1C(=O)[C@@]2(c3ccccc31)[C@H](C(N)=O)[C@H]1C(=O)O[C@H](c3ccccc3)[C@H](c3ccccc3)N1[C@@H]2c1ccc(OCCO)cc1,1.45,-1.09,0.234,0.68,-0.183,-0.063,0.0723,-0.0161,0.905,1.37
O=C1O[C@H](c2ccccc2)[C@H](c2ccccc2)N2[C@H]1[C@@H](C(=O)N1CCN(c3ncccn3)CC1)[C@]1(C(=O)Nc3ccccc31)[C@H]2c1ccc(O)cc1,1.43,-1.9,-0.412,1.28,0.618,-0.0643,-0.119,0.265,-0.15,0.593
COCCOC(=O)N1C(=O)[C@@]2(c3cc(C#CCNC(N)=O)ccc31)[C@H](C(=O)NC[C@H](O)c1ccccc1)[C@H]1C(=O)O[C@H](c3ccccc3)[C@H](c3ccccc3)N1[C@@H]2c1ccc(OCCO)cc1,1.11,0.724,0.319,0.565,0.442,-0.0459,0.13,1.09,1.47,0.41
CCCCC(O)C1C=CC2C(=O)NC(=O)C2N1Nc1ccccn1 (stereo not given),-0.382,-1.11,0.132,-0.0937,-0.466,-0.1,0.25,0.289,0.233,0.275
CCCC=C(CCC)[C@@H](NC(=O)c1ccccc1)c1ccc(C(=O)OC)cc1,0.882,-1.32,0.898,-0.271,-0.52,0.732,0.318,1.71,-0.171,0.303
